Drawing on PubChem BioAssay (EPA / NIEHS), this text covers AC50 and outcome for 17 compounds.

Activity calls are given as the source filed them. How the source made its calls: active means hit-call score of the fitted dose curve at least 0.9, where 1 is the maximum; inactive means score below 0.9.

The nature of this assay: CCTE_Shafer_MEA_acute_synchrony_index: CCTE's Neural Acute Assay for Synchrony, Shafer Lab (AID 2284027).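 Further: fitted for loss of signal so actives lower synchrony relative to DMSO.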 In short, it runs like this: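 Readout is percent change in the unitless network synchrony index (0 low, 1 high) between a 40-min baseline and a 40-min recording in compound. Cultures were primary rat cortical neurons on MEAs, treated at 0.03-40 uM on DIV 13 or 15.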
In the case of `OC(c1ccc(Cl)cc1)(c1ccc(Cl)cc1)C(Cl)(Cl)Cl`, the AC50 is 8.65 µM (active).
On to `CC1(C)C(C(=O)OC(C#N)c2cccc(Oc3ccccc3)c2)C1(C)C` (configuration not stated), for which the AC50 was 1.03 µM (active).
On the same count and under the same terms, the same measure for `Cn1c(-c2ccccc2)cc(-c2ccccc2)[n+]1C`: 36.8 µM (active); for `CCCC(=NOCC)C1=C(O)CC(CC(C)SCC)CC1=O` (configuration not stated): 28.2 µM (active).
For the compound `CC1(C)C(C=C(Cl)Cl)C1C(=O)OC(C#N)c1cccc(Oc2ccccc2)c1` (configuration not stated), the AC50 is 3.97 µM (active).
With `CC(C)=CC1C(C(=O)OCc2coc(Cc3ccccc3)c2)C1(C)C` (configuration not stated), the AC50 was 20 µM (active).
As for `CNC(=O)Oc1cccc2ccccc12`, the call was inactive.
Still for that read-out and setting: for `C=C(C)CN(CC)c1c([N+](=O)[O-])cc(C(F)(F)F)cc1[N+](=O)[O-]` the value was “inactive”.
Turning to `COC(=O)N(C(=O)N1CO[C@@]2(C(=O)OC)Cc3cc(Cl)ccc3C2=N1)c1ccc(OC(F)(F)F)cc1`, the AC50 is 26.6 µM (active).
`CO/N=C(/C1=NOCCO1)c1ccccc1Oc1ncnc(Oc2ccccc2Cl)c1F`: the AC50 was 20 µM (active).
On to `Cc1c(COC(=O)[C@@H]2[C@H](/C=C(\Cl)C(F)(F)F)C2(C)C)cccc1-c1ccccc1`, for which the AC50 was 0.786 µM (active).
On to `CCOc1cc(C(C)(C)C)ccc1C1COC(c2c(F)cccc2F)=N1` (configuration not stated), for which the AC50 was 20 µM (active).
On to `Cc1ccc(N=CN(C)C=Nc2ccc(C)cc2C)c(C)c1`, for which the result was inactive.
With `Nc1c(Cl)c(F)nc(OCC(=O)O)c1Cl`, the result was inactive.
Turning to `COCC(=O)N(c1c(C)cccc1C)C(C)C(=O)OC` (configuration not stated), the call was inactive.
On the same count and under the same terms, for `CC(C)C1(C)N=C(c2ncccc2C(=O)O)NC1=O` (configuration not stated) the value was “inactive”.
`CC(C)N1C(=O)N(c2ccccc2)CSC1=NC(C)(C)C`: the AC50 was 23.2 µM (active).
